DAX1 inh-1 – DAX1 (NR0B1) inhibition, primary screen. inhibition, % at 6.8 µM. 370,000 tested, 1.1% active. HEK293T StAR-luciferase reporter, SF-1/DAX-1 repression relief;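 active = inhibition above the mean over all tested compounds plus 3 SD, cut at about 3.6% in these data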;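 note: 0% = DAX-1 cells with DMSO and 100% = cells lacking DAX-1 with DMSO; higher inhibition means more luminescence from relief of DAX-1 repression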
hgDAF-12 ag – hgDAF-12 agonism, primary luciferase screen; AID 687014; HEK293 GAL4-hgDAF12 UAS-luciferase reporter, agonist luminescence; normalized to butyrate control; 370,000 tested, 1.8% active; activation, % at 6.8 µM;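 active = activation above a cutoff set at the mean of all screened compounds plus 3 SD, cut at about 10% in these data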;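 note: 0% = DMSO wells and 100% = sodium butyrate wells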
ssDAF12 agonist – activates DAF-12 receptor from parasite S. stercoralis; HEK293 ssDAF-12/GRIP1 lit1-tk-luc reporter, luminescence; % of 3 µM dafachronic acid response; activation, % at 6.8 µM; 370,000 tested, 1% active; AID 652126;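 active = activation above the mean over all tested compounds plus 3 SD, cut at about 0.9% in these data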;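 note: 0% = DMSO-only wells and 100% = 3 µM delta7-dafachronic acid wells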
DAX1 inh-2 – NR0B1 (DAX1) inhibition; AID 504766; 340,000 tested, 0.99% active; inhibition, % at 6.75 µM; HEK293 Gal4-DAX1 luciferase reporter, luminescence;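 active = inhibition above the mean over all tested compounds plus 3 SD, cut at about 4.2% in these data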;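 note: 0% = DAX1-transfected cells with DMSO and 100% = empty-vector control cells with DMSO; inhibition shows as a rise in luminescence from relieved DAX1 repression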
Target sequence (P51843 207-470 limits assumed): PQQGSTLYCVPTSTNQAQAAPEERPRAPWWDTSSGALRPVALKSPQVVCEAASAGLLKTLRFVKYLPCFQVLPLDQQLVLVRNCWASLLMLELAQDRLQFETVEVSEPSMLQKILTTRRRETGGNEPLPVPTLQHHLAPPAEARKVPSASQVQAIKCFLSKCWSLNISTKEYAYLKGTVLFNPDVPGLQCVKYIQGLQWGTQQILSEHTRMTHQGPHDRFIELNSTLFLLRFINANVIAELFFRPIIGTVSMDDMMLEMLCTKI
SMARCA2 act – activators of SMARCA2 function; AID 652017; 370,000 tested, 1% active; activation, % at 9.1 µM; MG213 cells, MMTV-luciferase reporter, dexamethasone, overnight; in the data active = activation above about 7.8%;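 note: 0% = vehicle wells and 100% = reference activator wells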
hcDAF-12 act – H. contortus DAF-12 activation, primary screen | HEK293 hcDAF-12 lit1-tk-luc reporter, luminescence; 0% DMSO, 100% Δ7-dafachronic acid | activation, % at 6.8 µM | 370,000 tested, 1.4% active | AID 652067;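 active = activation above the mean of all tested compounds plus 3 SD, cut at about 5.5% in these data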;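 note: 100% = response to 3 µM Δ7-dafachronic acid high control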
hgDAF12 ag – hgDAF-12 agonism, confirmation assay; shares compounds with hgDAF-12 ag; HEK293 GAL4-hgDAF12 luciferase reporter, agonist mode; percent of butyrate response; activation, % at 6.8 µM; 3,300 tested, 80% active;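 active = mean activation over triplicate wells above the hit cutoff derived from the earlier primary screen, cut at about 11% in these data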;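 note: 0% = DMSO low control and 100% = 2 mM sodium butyrate high control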
LXR ag 2 – LXR-beta agonism as DAF-12 counter-screen; 3,300 tested, under 10 active; AID 743051; HEK293 Gal4-LXR luciferase reporter, 24 h; activation, % at 6.8 µM; shares compounds with hgDAF-12 ag;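 active = mean activation of the triplicate above a set limit carried over from the primary screen, none filed active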
Target sequence (P55055 whole entry, looked up, the tested form may be a part): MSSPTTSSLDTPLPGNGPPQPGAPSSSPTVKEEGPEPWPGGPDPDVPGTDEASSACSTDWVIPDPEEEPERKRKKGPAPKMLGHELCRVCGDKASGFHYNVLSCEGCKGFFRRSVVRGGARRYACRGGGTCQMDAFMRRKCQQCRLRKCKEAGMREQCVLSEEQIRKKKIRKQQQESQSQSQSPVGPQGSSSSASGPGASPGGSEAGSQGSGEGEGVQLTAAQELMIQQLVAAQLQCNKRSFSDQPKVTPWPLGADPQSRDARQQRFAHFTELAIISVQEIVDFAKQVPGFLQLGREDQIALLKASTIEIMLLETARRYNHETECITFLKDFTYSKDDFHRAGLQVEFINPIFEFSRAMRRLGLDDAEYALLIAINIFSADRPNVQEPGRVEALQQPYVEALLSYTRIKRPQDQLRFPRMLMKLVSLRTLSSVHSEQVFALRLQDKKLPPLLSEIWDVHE
An asterisk follows results filed as active. A selection: hits, their analogues and other compounds. The true share with any hit is near 4.8%.

Screening CN(C)S(=O)(=O)c1ccc(C(=O)OCCc2ccccc2)cc1 returned DAX1 inh-1 0.1, hgDAF-12 ag 2.9, ssDAF12 agonist -0.9, DAX1 inh-2 0.6, SMARCA2 act 1.8 and hcDAF-12 act -1.7.
For CC(C)C[C@@H]1COc2cc(N3CCOCC3)ccc2S(=O)(=O)N1 the results were DAX1 inh-1 -0.9, hgDAF-12 ag 2.6, ssDAF12 agonist -1.2, SMARCA2 act 1.5 and hcDAF-12 act -0.8.
For COC(=O)Cc1csc(Nc2ccc(Cl)cc2)n1 the results were DAX1 inh-1 -0.3, hgDAF-12 ag 2.9, ssDAF12 agonist -1.4, DAX1 inh-2 1.0, SMARCA2 act 0.9 and hcDAF-12 act -0.6.
`Cc1nc2cc(NCc3ccc(Cl)cc3)ccc2n1C` gave DAX1 inh-1 3.6, hgDAF-12 ag 13.6*, ssDAF12 agonist 1.6*, DAX1 inh-2 4.7*, SMARCA2 act 6.0, hcDAF-12 act 4.2, hgDAF12 ag 14.1* and LXR ag 2 1.3.
O=C(Nc1cccc(Cl)c1)Nc1nnc([C@@H]2C[C@H](O)[C@@H](CO)O2)s1 was read as DAX1 inh-1 2.5, hgDAF-12 ag 16.0*, ssDAF12 agonist -0.5, SMARCA2 act 4.3, hcDAF-12 act 1.8, hgDAF12 ag 9.9 and LXR ag 2 0.2.
For O=C(Nc1nc2ccccc2s1)Nc1ccc(F)cc1F the results were DAX1 inh-1 1.5, hgDAF-12 ag 13.7*, ssDAF12 agonist -0.1, DAX1 inh-2 3.3, SMARCA2 act 5.8, hcDAF-12 act 5.5, hgDAF12 ag 15.4* and LXR ag 2 0.8.
`COc1ccc(C(=O)[C@H]2[C@H]3C(=O)N(c4ccc(C)cc4)C(=O)[C@H]3C3C=CC=NN32)cc1` (stereo partly specified) gave DAX1 inh-1 0.5, hgDAF-12 ag -1.7, ssDAF12 agonist -1.5, SMARCA2 act -1.1 and hcDAF-12 act 1.1.
COc1ccc(/C=C/C(=O)Nc2cc(=O)n(C)c(=O)n2C)cc1 was read as DAX1 inh-1 1.1, hgDAF-12 ag 6.0, ssDAF12 agonist -1.5, DAX1 inh-2 2.0, SMARCA2 act 0.9 and hcDAF-12 act 3.3.
Screening O=C(c1nc2ncccn2n1)N1CCN(c2ccc(F)cc2)CC1 returned DAX1 inh-1 0.1, hgDAF-12 ag -0.5, ssDAF12 agonist -1.3, DAX1 inh-2 1.8, SMARCA2 act -1.4 and hcDAF-12 act 0.4.
CCCCNC(=O)C[C@H]1C[C@@]2(C(=O)OC)C(=C[C@H](C(C)(C)C)O[C@@H]2C)N(CCc2ccc(OC)c(OC)c2)C1=O was read as DAX1 inh-1 0.2, hgDAF-12 ag -0.6, ssDAF12 agonist -1.4, SMARCA2 act -3.9 and hcDAF-12 act -1.1.
OC[C@H]1O[C@@H](c2nc3ccc(-c4nc(-c5ccc(Br)cc5)no4)cc3[nH]2)C[C@@H]1O was read as DAX1 inh-1 4.4*, hgDAF-12 ag 13.6*, ssDAF12 agonist 0.1, SMARCA2 act 3.0, hcDAF-12 act 4.3, hgDAF12 ag 9.4 and LXR ag 2 0.8.
`COC(=O)c1cc2c(c3c4cc(C)ccc4n(S(=O)(=O)c4ccc(C)cc4)c13)C(=O)N(Cc1ccc(N(C)C)cc1)C2` gave DAX1 inh-1 2.2, hgDAF-12 ag 0.1, ssDAF12 agonist -0.9, SMARCA2 act 2.5 and hcDAF-12 act 1.3.
For CC1(C)CC(=O)c2cc(N=C/C(C(=O)c3ccccc3)=C(\O)c3ccccc3)c(=O)oc2C1 the results were DAX1 inh-1 0.6, hgDAF-12 ag 14.3*, ssDAF12 agonist 0.1, DAX1 inh-2 5.1*, SMARCA2 act 1.4, hcDAF-12 act 1.3, hgDAF12 ag 7.5 and LXR ag 2 0.2.
c1coc(-c2nn3c(-c4ccco4)nnc3s2)c1 was read as DAX1 inh-1 -0.1, hgDAF-12 ag -0.8, ssDAF12 agonist -0.5, DAX1 inh-2 -0.6, SMARCA2 act 1.0 and hcDAF-12 act -0.7.
Cc1cccc[n+]1CCCCCCCCCC[n+]1ccccc1C was read as DAX1 inh-1 -1.2, hgDAF-12 ag -6.0, ssDAF12 agonist -1.9, DAX1 inh-2 -1.4, SMARCA2 act -5.0 and hcDAF-12 act -2.3.
O=C1CSc2ccc(C(=O)N3CCCC(C(=O)N4CCCN(Cc5ccccc5)CC4)C3)cc2N1 (stereo unspecified) was read as DAX1 inh-1 -0.8, hgDAF-12 ag -3.9, ssDAF12 agonist -1.0, SMARCA2 act -0.8 and hcDAF-12 act -0.8.
`CCN(CC(=O)Nc1c(F)cccc1F)C(=O)c1ccc2c(=O)n3c(nc2c1)CCC3` gave DAX1 inh-1 0.0, hgDAF-12 ag 16.2*, ssDAF12 agonist -0.8, DAX1 inh-2 1.2, SMARCA2 act 0.6, hcDAF-12 act 0.3, hgDAF12 ag 2.2 and LXR ag 2 0.1.
For O=C(/C=C/c1ccccc1)Nc1ccc(Cl)cn1 the results were DAX1 inh-1 0.5, hgDAF-12 ag 14.3*, ssDAF12 agonist -0.7, DAX1 inh-2 -1.8, SMARCA2 act 3.6, hcDAF-12 act 1.5, hgDAF12 ag 20.4* and LXR ag 2 0.8.
For C/C(C=NNC(=O)CSc1nc2ccccc2n1Cc1ccccc1Cl)=C\c1ccccc1 the results were DAX1 inh-1 0.2, hgDAF-12 ag -0.5, ssDAF12 agonist -1.1, SMARCA2 act -6.3 and hcDAF-12 act 0.2.
`CCC/C(=N/NC(=O)c1cccc(Cl)c1)c1ccccc1` gave DAX1 inh-1 1.9, hgDAF-12 ag 16.6*, ssDAF12 agonist -0.5, DAX1 inh-2 0.1, SMARCA2 act 2.5, hcDAF-12 act 2.6, hgDAF12 ag 0.2 and LXR ag 2 0.0.
O=C(Cc1ccccc1)Nc1ccc2c(c1)OC1(CCCC1)O2 was read as DAX1 inh-1 3.5, hgDAF-12 ag 13.9*, ssDAF12 agonist 0.0, DAX1 inh-2 0.5, SMARCA2 act 5.5, hcDAF-12 act 1.1, hgDAF12 ag 14.6* and LXR ag 2 0.5.
For COc1ccccc1/C=C/C=N/Nc1cccc(C(=O)O)c1 the results were DAX1 inh-1 2.6, hgDAF-12 ag 15.2*, ssDAF12 agonist 1.6*, DAX1 inh-2 -1.4, SMARCA2 act 4.3, hcDAF-12 act 4.2, hgDAF12 ag 22.2* and LXR ag 2 1.1.
`CC(C)N1CCCCC(NC(=O)c2ccccc2)C1=O` (stereo unspecified) gave DAX1 inh-1 0.6, hgDAF-12 ag 0.1, ssDAF12 agonist -1.6, SMARCA2 act -1.9 and hcDAF-12 act -2.0.
FC(F)(F)c1cnc(-c2cnc(-c3ccccn3)nc2)c(Cl)c1 was read as DAX1 inh-1 4.4*, hgDAF-12 ag 16.6*, ssDAF12 agonist -0.1, DAX1 inh-2 -0.8, SMARCA2 act 1.7, hcDAF-12 act 1.4, hgDAF12 ag 13.7* and LXR ag 2 0.7.

Screens (PubChem BioAssay)
